The text below walks through data of PubChem BioAssay.

Assay [1] has as its system Human papillomavirus type 1a protein E7 (residues 44-93). Briefly: HPV1a E7 fragment binders on microarrays, primary screen, biochemical, small-molecule microarray, residues 44-93, 635 nm fluorescence (AID 1108).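 Note: E7 fragment applied at 1 µg/mL in TBST for 1 h at 4 C; score combines spot fluorescence with its signal to noise ratio.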 To be noted: small-molecule microarray binding, fluorescence 635 nm; higher = more signal.
Assay [2] is described as follows: modulators of HCV replicon luciferase signal, primary screen, HCV replication inhibitor project, Huh7 cells, luciferase reporter (AID 1109).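 Note: huh7 hepatoma cells harbouring a luciferase neomycin HCV replicon reporter; luciferase luminescence as measure of HCV replicon replication; test concentration not given here.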 To be noted: 48 h, higher = more signal. On the technique in general: In antiviral work, replicon cells carry a viral genome segment that copies itself.
In assay [3] the target is Left-right determination factor 2 (Homo sapiens) (UniProt O00292). Description: LEFTY2 binders on small-molecule microarrays, primary screen, biochemical, small-molecule microarray, 635 nm fluorescence scan (AID 1110). The conditions noted are these: LEFTY2 binding, higher = more signal.
Sequence of Left-right determination factor 2 (Homo sapiens) (O00292 whole entry, looked up): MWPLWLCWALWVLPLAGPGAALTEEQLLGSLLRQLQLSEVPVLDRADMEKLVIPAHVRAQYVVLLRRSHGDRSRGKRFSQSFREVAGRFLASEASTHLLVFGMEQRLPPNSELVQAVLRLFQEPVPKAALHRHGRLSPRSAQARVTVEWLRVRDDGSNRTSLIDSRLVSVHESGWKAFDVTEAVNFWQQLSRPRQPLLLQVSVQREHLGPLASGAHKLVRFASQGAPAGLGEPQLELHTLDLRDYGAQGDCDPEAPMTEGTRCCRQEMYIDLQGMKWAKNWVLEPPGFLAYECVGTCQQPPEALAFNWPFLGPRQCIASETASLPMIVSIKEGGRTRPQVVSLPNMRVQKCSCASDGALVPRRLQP
Assay [4] addresses Calmodulin-1 (Homo sapiens) (UniProt P0DP23). Briefly: CALM1 binders on microarrays, EGTA buffer, profiling panel, biochemical, small-molecule microarray, Cy5-labelled CALM1 (AID 1111).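 Note: labelled calmodulin applied in Tris saline Tween buffer holding calcium plus EGTA and DTT.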 To be noted: Cy5-CALM1 binding fluorescence, higher = more signal.
For assay [5] the target is unchanged. Description: calcium-bound CALM1 binders on microarrays, profiling panel, artefact control for SMM control-protein annotation, biochemical, small-molecule microarray, Cy5-labelled CALM1, plus calcium (AID 1112).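 Note: score merges spot fluorescence with signal to noise from triplicate slides.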 To be noted: Cy5-CALM1 binding fluorescence, higher = more signal.
Assay [6] can be described thus: small-molecule microarray binders of probe aWnt5a, primary screen, biochemical, biotinylated probe, 635/667 nm fluorescence (AID 1113).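 Note: score merges 667 nm fluorescence intensity with signal-to-noise per printed feature.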 To be noted: higher = more signal.
Assay [7] is described as follows: small-molecule microarray binders of probe aShh, primary screen, biochemical, biotinylated probe, 635/667 nm fluorescence (AID 1114).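 Note: probe is biotin-labelled aShh protein from a stem cell growth factor screen; measures binding of labelled protein to compounds printed on the slide; score merges feature fluorescence at 667 nm with signal-to-noise.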 The conditions noted are these: higher = more signal.
Assay [8] is described as follows: small-molecule microarray binders of probe aNog, primary screen, biochemical, biotinylated probe, 635/667 nm fluorescence (AID 1115).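 Note: probe is biotinylated aNog protein used at 0.15 µg/mL for 1 h at 4 C; z-score combines 667 nm fluorescence of each spot with its signal to noise.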 The conditions noted are these: higher = more signal.
The target in assay [9] is Torsin-1A-interacting protein 1 (Homo sapiens) (UniProt Q5JTV8). Description: LAP1 binders from COS7 cell lysate, primary screen, small-molecule microarray, 635/667 nm fluorescence (AID 1116). To be noted: COS7-hLAP1 lysate binding, 635 nm fluorescence, higher = more signal.
Sequence of Torsin-1A-interacting protein 1 (Homo sapiens) (Q5JTV8 whole entry, looked up): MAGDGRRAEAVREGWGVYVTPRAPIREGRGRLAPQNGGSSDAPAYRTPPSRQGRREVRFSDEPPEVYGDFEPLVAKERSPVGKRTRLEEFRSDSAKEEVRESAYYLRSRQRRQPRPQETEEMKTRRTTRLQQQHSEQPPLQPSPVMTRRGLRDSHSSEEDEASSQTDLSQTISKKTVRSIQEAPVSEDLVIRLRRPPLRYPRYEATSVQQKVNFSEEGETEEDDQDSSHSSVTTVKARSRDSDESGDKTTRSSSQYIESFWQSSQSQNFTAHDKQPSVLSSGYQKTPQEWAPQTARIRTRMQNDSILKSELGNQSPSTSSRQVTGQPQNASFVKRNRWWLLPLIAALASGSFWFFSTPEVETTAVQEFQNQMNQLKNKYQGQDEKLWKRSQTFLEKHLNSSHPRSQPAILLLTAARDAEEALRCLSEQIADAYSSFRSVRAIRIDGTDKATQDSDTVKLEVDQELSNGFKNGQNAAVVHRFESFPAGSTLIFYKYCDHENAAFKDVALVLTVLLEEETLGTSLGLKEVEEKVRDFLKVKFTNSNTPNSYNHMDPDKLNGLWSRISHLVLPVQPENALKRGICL
In assay [10] the target is Alpha-bungarotoxin (Bungarus multicinctus) (UniProt P60615). Description: alpha-bungarotoxin binders on microarray, profiling panel, artefact control for SMM control protein annotation, biochemical, small-molecule microarray, Alexa647 label, 635/667 nm fluorescence (AID 1117). The conditions noted are these: alpha-BTX-A647 binding fluorescence, higher = more signal.
Sequence of Alpha-bungarotoxin (Bungarus multicinctus) (P60615 whole entry, looked up): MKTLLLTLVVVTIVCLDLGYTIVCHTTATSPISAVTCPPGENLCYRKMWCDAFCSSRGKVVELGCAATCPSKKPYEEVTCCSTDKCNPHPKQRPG

As to `O=C1c2ccccc2[C@](Cc2ccccc2I)(C(=O)O)[C@H](c2ccc(CO)cc2)N1C1CCCCC1`, the composite z-score in assay [1] was 1.02; in assay [3], 0.15; in assay [4] it was 1.61; in assay [5] it was 0.487; in [6] it was -0.0203; in [7], -0.018. For the same compound, the composite z-score in [8] amounted to 0.213; in [9] it was 1.5; in assay [10], 1.53. This compound also displayed a z-score in assay [2] of -1.33.
As for `CN(C)c1ccc(C(O)C2C=CC3C(=O)NC(=O)C3N2Nc2ccc(Cl)cc2Cl)cc1` (stereo not given), the composite z-score in assay [1] was 1.36; in assay [3] it was -1.14; in [4], 0.615; in assay [5], -0.327; in assay [6] it was 0.0328; in [7] it was 0.0993. Further, the results for the composite z-score in [8], in assay [9] and in assay [10] were 1.21, 0.0689 and 0.359, respectively. The same compound returned a z-score in [2] of -0.0428.
Turning to `C[C@]1(C(=O)NCCN2CCOCC2)c2ccccc2C(=O)N(Cc2ccccc2)[C@H]1c1ccc(CO)cc1`, the composite z-score in assay [1] was -0.474; in [3], -1.01; in assay [4] it was -0.193; in assay [5] it was 0.349; in assay [6], 0.763; in assay [7] it was 0.163. Moreover, the composite z-score is -0.195 in [8], -0.705 in assay [9] and 0.0519 in [10]. This compound had a z-score in [2] of -0.326.
`Cc1ccc(N2C(=O)c3ccccc3[C@@H](C(=O)NCc3ccccc3)[C@@H]2c2ccc(CO)cc2)nc1`: the composite z-score in [1] was -0.752; in assay [3], -0.292; in assay [4], -0.869; in assay [5], -0.313; in [6], -0.148; in assay [7] it was 0.901. The composite z-score in assay [8] is -0.361; in assay [9] it was 0.776; in [10] it was -0.326. In addition, in [2], the z-score was -0.139.
As to `CC(C)[Si]1(C(C)C)OCc2cc(C3CC3)nc(-c3ccccc3)c21`, the composite z-score in [1] is -0.84; in [3] it was -0.231; in assay [4], -1.23; in assay [5], -0.183; in assay [6] it was -0.15; in assay [7], -0.09. Further, the composite z-score is -0.0841 in [8], -0.694 in assay [9] and -0.249 in assay [10]. Besides, the z-score in assay [2] was -0.222.
In the case of `CCCC=C(CCC)[C@@H](NS(=O)(=O)c1ccc(C(F)(F)F)cc1)c1ccc(-c2ccccc2)cc1`, the composite z-score in assay [1] amounted to 1.32; in assay [3], 0.34; in assay [4], 1.06; in assay [5], 0.878; in assay [6], 0.145; in [7], 0.217. The figures for the composite z-score in [8], in assay [9] and in assay [10] were 0.157, 0.0541 and 0.709, respectively. Further, in assay [2], the z-score was -1.08.
Consider `Cc1ccc(S[C@]2(C(=O)O)CC(=O)N(Cc3cc(C(F)(F)F)cc(C(F)(F)F)c3)[C@@H]2c2ccc(CO)cc2I)cc1`, for which the composite z-score is -0.0997 in [1]; -2.05 in assay [3]; -0.279 in assay [4]; 0.74 in [5]; -0.0824 in assay [6]; 0.0767 in [7]. The composite z-score was 0.181 in [8], 0.598 in assay [9] and -0.206 in assay [10]. The z-score in assay [2] was -1.39.
Take `Cc1ccc(S[C@]2(C(=O)NCCCN(C)C)CC(=O)N(C3CCCCC3)[C@@H]2c2ccc(CO)cc2I)cc1`: the composite z-score in [1] was -1.32; in assay [3], -0.848; in assay [4] it was -0.454; in assay [5], 0.49; in [6] it was -0.0455; in assay [7], 0.173. Also, the values for the composite z-score in [8], in assay [9] and in [10] were 0.134, 0.123 and -0.693, respectively. The z-score in assay [2] was -3.67.
On to `CO[C@H]1COC(=O)[C@H](C)NC(=O)CC=C[C@@H](C)[C@H](NS(=O)(=O)c2ccc(C)cc2)COC(=O)[C@@H](OCc2ccccc2)C=C[C@@H]1C`, for which the composite z-score is -0.117 in assay [1]; 0.449 in assay [3]; -0.967 in assay [4]; -1.02 in [5]; -0.248 in assay [6]; -0.167 in assay [7]. In addition, the composite z-score in [8] is -0.173; in assay [9], -0.141; in assay [10], -0.606. In assay [2], this compound showed a z-score of -0.179.
On to `CCN1C(C)=C(C(=O)OC)[C@@H](c2ccccc2)N2C(=O)[C@@]3(C(=O)OC)O[C@@]12[C@@H]1C(=O)CCC[C@@H]13`, for which the composite z-score was 0.0258 in assay [1]; 1.38 in [3]; -1.2 in [4]; -1.08 in [5]; -0.0758 in [6]; 0.0637 in assay [7]. Also, the composite z-score in [8] was -0.43; in assay [9], 0.157; in [10], -0.954. For the same compound, in assay [2], the z-score was -0.216.
Consider `C=CCOC(=O)[C@@H]1[C@H]2C(=O)O[C@H](c3ccccc3)[C@H](c3ccccc3)N2[C@H](c2ccc(OCCOC(=O)[C@H]3C[C@H]4C(=O)N5CCC[C@H]5C(=O)N4[C@H]3c3ccc(O)cc3)cc2)[C@@]12C(=O)Nc1ccccc12`, for which the composite z-score is -0.747 in assay [1]; 0.382 in [3]; 1.27 in assay [4]; 0.699 in [5]; 0.0047 in assay [6]; 0.14 in assay [7]. Also, the composite z-score in assay [8] came out at 0.305; in assay [9] it was 0.87; in assay [10] it was 1.33. In addition, the z-score in [2] is -1.31.
Take `C=CCc1cccc([C@H]2N[C@H](C(=O)O)CC[C@@H]2C)c1`: the composite z-score is 0.175 in assay [1]; 0.956 in assay [3]; -0.962 in assay [4]; -1.26 in assay [5]; -0.232 in assay [6]; -0.271 in assay [7]. Also, the composite z-score was -0.539 in assay [8], 0.0883 in assay [9] and -0.142 in assay [10]. In assay [2], this compound had a z-score of -0.222.
